Source: PubChem
A selection: hits, their analogues and other compounds. The true share with any hit is near 4.7%.
SKKanGAS inh – inhibitors of SKKanGAS S. pyogenes growth in kanamycin (SK-promoter or general growth effect). inhibition, % at 7.5 µM. 300,000 compounds, 1.3% hits. BacTiter-Glo, 6 h;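 active = mean replicate score, as percent of positive control median, at least 50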;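 also: strain carries kanamycin resistance gene driven by streptokinase promoter and grows in 40 µg/ml kanamycin; loss of luminescence reflects streptokinase promoter inhibition or plain growth inhibition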
tim10-1 inh – tim10-1 yeast growth inhibition. 330,000 compounds, 2.2% hits. inhibition, % at 20 µM. S. cerevisiae tim10-1 ts strain growth, BacTiter-Glo, 24 h;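 active = inhibition of at least 40%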;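 also: mutant grown at 25 °C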
tim23-1 inh – inhibits growth of tim23-1 mutant yeast; S. cerevisiae tim23-1 growth, BacTiter-Glo luminescence, 24 h; inhibition, % at 20 µM; 330,000 compounds, 1.3% hits; AID 463212;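 active = growth inhibition of the mutant yeast at or above 50%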;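 also: temperature-sensitive mutant grown at 25 °C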
ATG4B inh – ATG4B (human) cysteine protease inhibition | Q9Y4P1 | inhibition, % at 8.33 µM | 340,000 compounds, 0.51% hits | ATG4B cleavage of LC3-PLA2, NBD-HPC fluorescence, 1 h; in the data active = inhibition above about 40%
Target sequence (Q9Y4P1 whole entry, looked up): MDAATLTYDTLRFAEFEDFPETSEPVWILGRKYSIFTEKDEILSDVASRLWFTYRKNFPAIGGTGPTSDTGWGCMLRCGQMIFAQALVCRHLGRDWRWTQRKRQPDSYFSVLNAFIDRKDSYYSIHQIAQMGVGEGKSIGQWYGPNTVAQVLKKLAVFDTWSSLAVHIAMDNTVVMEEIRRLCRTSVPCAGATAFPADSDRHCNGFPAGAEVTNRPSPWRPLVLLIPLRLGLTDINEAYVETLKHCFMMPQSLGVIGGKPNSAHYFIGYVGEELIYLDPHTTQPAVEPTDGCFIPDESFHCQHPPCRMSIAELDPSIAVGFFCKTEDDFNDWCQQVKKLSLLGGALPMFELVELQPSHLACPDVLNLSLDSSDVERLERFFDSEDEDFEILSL
TIM10 inh – TIM10 yeast growth inhibition. 330,000 compounds, 1.4% hits. inhibition, % at 10 µM. S. cerevisiae TIM10 strain growth, BacTiter-Glo luminescence, 24 h;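 active = inhibition of 40% or more at the single tested concentration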;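 also: wild-type TIM10 isogenic control strain grown at permissive 25 °C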
PfHsp90 set2 – reduces growth (ATP signal) of yeast expressing P. falciparum Hsp90. S. cerevisiae expressing PfHsp90, BacTiter-Glo ATP, 48 h; yeast lacking PDR1 and PDR3 efflux regulators. 310,000 compounds, 0.32% hits. AID 504621. inhibition, % at 9.4 µM;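 active = every replicate shows inhibition above about 80%, whatever the replicate mean, limit read from the data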
tim10-1 confirm – tim10-1 yeast growth inhibition, confirmed; 7,400 compounds, 56% hits; inhibition, % at 20 µM; S. cerevisiae tim10-1 ts strain growth, BacTiter-Glo, 24 h; shares compounds with tim10-1 inh; AID 463213;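 active = inhibition of yeast growth at or above a set limit in either of two repeat tests at 20 µM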;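 also: tim10-1 mutant grown at permissive 25 °C to find synthetic lethal compounds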
Of the large screens only hits and unclear results are named; the others gave an inactive call (follow-up assays come after a bar, where shown).

CN(C)CCOC(c1ccccc1)c1ccccc1	none (no result: tim23-1 inh)
COC(=O)c1cccc(Nc2cc(C)nc(-c3ccccc3O)n2)c1	tim10-1 inh 61.9 | tim10-1 confirm 35.0
COc1ccc(CNC(=O)CSCc2cnn(-c3ccccc3)c2-n2cccc2)cc1	tim10-1 inh 44 (no result: PfHsp90 set2) | tim10-1 confirm inactive
COc1cc(OC)nc(NC(=O)C(C)C)n1	none
COCCNC(=O)C(=O)NCC1OCCN1C(=O)c1ccc(Cl)cc1 (stereo not given)	none
CSc1ccc(S(=O)(=O)NCc2ccc(C)cc2)cc1	tim10-1 inh 44.3 | tim10-1 confirm 37.0
O=C1CN(C(=O)/C=C/c2cccc(Cl)c2)c2ccccc2N1	tim10-1 inh 41 | tim10-1 confirm 34
Cc1ccc(NC(=O)CNNC(=O)c2cccc([N+](=O)[O-])c2)cc1[N+](=O)[O-]	none (no result: SKKanGAS inh)
O=C(CC(Nc1ccccc1)C(=O)O)c1ccccc1 (stereo not given)	none
COC(=O)c1sccc1NC(=O)Nc1ccc(Cl)c(Cl)c1	none
NNc1nc(C(F)(F)F)nc2ccccc12	none
CCc1nn(-c2ccccc2)c(=S)c2ccccc12	tim10-1 inh 46 | tim10-1 confirm 52
CCC(=O)Oc1oc(-c2ccccc2)nc1C=Nc1ccc(C)cc1	none
O=c1c2ccccc2c(-c2n[nH]c(=S)o2)nn1Cc1ccccc1	none
CCOC(=O)C1=C(C)N(C)C(=S)NC1c1ccccc1Cl (stereo not given)	none
COc1ccc(OC)c(/C=C2\SC(N3CCCC(C)C3)=NC2=O)c1 (stereo not given)	tim10-1 inh 43.2 | tim10-1 confirm inactive
CS(=O)(=O)N(Cc1ccccc1)c1ccccn1	none
O=C(NC(=S)NCc1ccc2c(c1)OCO2)c1ccccc1	tim10-1 inh 45.1 | tim10-1 confirm inactive
CC(C)(CO)CNC(=O)CCc1nnc(CCCc2ccccc2)o1	none
CC(=O)Nc1cccc(Nc2nc(-c3ccccc3)nc3ccccc23)c1	none
O=C(/C=C/c1ccc2c(c1)OCO2)c1ccc(O)cc1O	none (no result: SKKanGAS inh, tim10-1 inh, tim23-1 inh, TIM10 inh, PfHsp90 set2)
COc1ccc(C(NC(=O)c2cc(OC)ccc2OC)c2ccccc2)cc1 (stereo not given)	none
Cc1ccc(S(=O)(=O)NC2CCCCC2)cc1	none (no result: SKKanGAS inh)
O=C(CN1CCN(S(=O)(=O)c2ccc(F)c(F)c2)CC1)Nc1ccccc1C(=O)NC1CC1	none (no result: SKKanGAS inh)
COc1ccccc1NC(=S)NC(=O)Cc1ccccc1	none (no result: PfHsp90 set2)
OCC1CCCN(c2ncnc3scc(-c4ccccc4)c23)C1 (stereo not given)	none
Cc1ccsc1C(=O)NCc1ccccc1Cl	none
CCOc1ccc(OCC)c(S(=O)(=O)N2CCCCC2C)c1 (stereo not given)	tim10-1 inh 43 | tim10-1 confirm inactive
COc1ccc(/C=N/N(Cc2ccccc2)c2ccccc2)cc1O	tim10-1 inh 51.2 | tim10-1 confirm inactive
Cc1ccc(C(=O)N2CCN(c3cccc(Cl)c3)CC2)cc1C	tim10-1 inh 50.2 | tim10-1 confirm inactive
CCOC(=O)c1ccc(NC(=O)c2cccc3c2C(=O)N(CC2CCCO2)C3)cc1 (stereo not given)	tim10-1 inh 47 | tim10-1 confirm 43
O=C(NC1CCCCCC1)C1CCCN(S(=O)(=O)c2cccs2)C1 (stereo not given)	none
CCOC(=O)c1csc(N/N=C2\CCCc3ccccc32)n1	SKKanGAS inh 50, tim10-1 inh 48 | tim10-1 confirm inactive
C=C(NC(=O)C(=C)NC(=O)c1csc(C2=NC3c4csc(n4)C4NC(=O)c5csc(n5)C(C(C)(O)C(C)O)NC(=O)C5CSC(=N5)/C(=C/C)NC(=O)C(C(C)O)NC(=O)c5csc(n5)C3(CC2)NC(=O)C(C)NC(=O)C(=C)NC(=O)C(=C)NC(=O)C(C(C)C)NC2C=Cc3c(C(C)O)cc(nc3C2O)C(=O)OC4C)n1)C(N)=O (stereo not given)	none (no result: SKKanGAS inh, tim10-1 inh, tim23-1 inh, TIM10 inh)
CC(C)C(NC(=O)c1ccccc1F)C(=O)NCCCn1ccnc1 (stereo not given)	none (no result: SKKanGAS inh)
CCC(C)C(=O)Nc1ccc(OC)cc1OC (stereo not given)	none
CCOP(=O)(OCC)C(Nc1ccccn1)c1ccc(F)cc1 (stereo not given)	none
C/C(=N\NC(=S)NC(C)C)c1ccc(-n2ccnc2)cc1	tim10-1 inh 42.8 (no result: PfHsp90 set2) | tim10-1 confirm inactive
CC1=NN(C(N)=S)C(=O)C1N=Nc1c(C)cc(C)cc1C (stereo not given)	SKKanGAS inh 51, tim10-1 inh 45 | tim10-1 confirm inactive
O=C(C1CCN(S(=O)(=O)c2cccc3cccnc23)CC1)N1CC=C(c2ccccc2)CC1	tim10-1 inh 43.3 (no result: SKKanGAS inh, ATG4B inh, PfHsp90 set2) | tim10-1 confirm inactive
CCc1nc(SCc2nc3ccccc3[nH]2)c2oc3ccccc3c2n1	tim10-1 inh 40 | tim10-1 confirm inactive
Cc1scc(C(=O)N/N=C/c2ccc([N+](=O)[O-])o2)c1C	tim10-1 inh 46 (no result: ATG4B inh, PfHsp90 set2) | tim10-1 confirm inactive
CCn1c2ccccc2c2cc(/C=N/n3cnnc3)ccc21	none
O=C(CN1CCOCC1)N/N=C/c1ccco1	none
CCOc1ccc(NC(=O)C(C)Oc2ccccc2C(=O)Nc2cccc(Cl)c2Cl)cc1 (stereo not given)	tim10-1 inh 41.0 | tim10-1 confirm inactive
COc1ccc(C(CCNCc2ccccc2)c2ccc(F)cc2)cc1 (stereo not given)	tim10-1 inh 45.5 | tim10-1 confirm inactive
Cc1cccc(-n2c(SCc3cc(=O)n4ccsc4n3)nc3ccccc3c2=O)c1	none
COC(=O)c1c(NC(=O)CN2CCN(c3ccccc3Cl)CC2)sc(C)c1C	none
CSc1ccccc1NC(=O)c1cccs1	none
COc1ccc(CC(=O)Nc2nc(-c3ccccc3)c(C(C)=O)s2)cc1OC	tim10-1 inh 47.8 | tim10-1 confirm inactive
O=C(c1cc(=O)c2ccccc2o1)N1CCN(c2cccc(Cl)c2)CC1	tim10-1 inh 44.5 (no result: PfHsp90 set2) | tim10-1 confirm inactive
COc1ccc(-c2nnn(CC(=O)N(C3CCCC3)C(C)C(=O)NC3CCCC3)n2)cc1OC (stereo not given)	none
COc1ccc(CNCCC(c2ccc(F)cc2)c2ccc(OC)cc2)cc1 (stereo not given)	none
Cc1cccc(C(=O)O/N=C2\CCSc3ccc(C)cc32)c1	none
C=CCNC(=O)CCc1nnc(C2(c3ccc(Cl)cc3)CCC2)o1	none
c1ccc(-c2nnc3ccc(N4CCC5(CC4)OCCO5)nn23)cc1	tim10-1 inh 43 | tim10-1 confirm inactive
Clc1cc(-c2ccccc2)nc(-c2ccccc2)n1	none
CCc1ccc(/C=C/C(=O)c2c(C)cc(C)[nH]c2=O)cc1	tim10-1 inh 45 (no result: PfHsp90 set2) | tim10-1 confirm 38
N/C(=N\OC(=O)Cc1ccc([N+](=O)[O-])cc1)c1ccc([N+](=O)[O-])cc1	none
Clc1nc(-c2ccccc2)cc(-c2ccccc2)n1	tim10-1 inh 43.0 | tim10-1 confirm inactive
CN(C)S(=O)(=O)c1cccc(NC(=O)COc2cccc3ccccc23)c1	tim10-1 inh 41 (no result: SKKanGAS inh, PfHsp90 set2) | tim10-1 confirm 33
CCOc1ccc(-n2ccnc(SCC(=O)NCc3cccc(OC)c3)c2=O)cc1	tim10-1 inh 43 (no result: PfHsp90 set2) | tim10-1 confirm inactive
CC(N=c1ccccn1C(=O)Nc1cccc(C(F)(F)F)c1)c1ccco1 (stereo not given)	tim10-1 inh 41.2 (no result: PfHsp90 set2) | tim10-1 confirm 32.7
O=S(=O)(c1ccc2[nH]ccc2c1)N1CCCCCC1	tim10-1 inh 44 | tim10-1 confirm inactive
